From ChEMBL document CHEMBL3988442, “University of Dundee, Small-Polar-MMV Screening Library” (2021) come the findings set out here.

Structures are written as SMILES. For some assays here: Entries with a potency or affinity are not part of this list.

Common to all, as to design: scale not given: direction of the effect not stated beside the values
For assay [1], the target named is Protein translocase subunit SecA (Escherichia coli (strain K12)) (UniProt P10408). Kind of assay: Assay to Identify E. coli SecA ATPase Inhibitors. Format: functional. The settings on record: 30 µM.
The target of assay [2] is T1, Ubiquitin-activating enzyme e1, putative (Leishmania donovani (strain BPK282A1)) (UniProt E9BSI1).
T1 sequence (whole entry): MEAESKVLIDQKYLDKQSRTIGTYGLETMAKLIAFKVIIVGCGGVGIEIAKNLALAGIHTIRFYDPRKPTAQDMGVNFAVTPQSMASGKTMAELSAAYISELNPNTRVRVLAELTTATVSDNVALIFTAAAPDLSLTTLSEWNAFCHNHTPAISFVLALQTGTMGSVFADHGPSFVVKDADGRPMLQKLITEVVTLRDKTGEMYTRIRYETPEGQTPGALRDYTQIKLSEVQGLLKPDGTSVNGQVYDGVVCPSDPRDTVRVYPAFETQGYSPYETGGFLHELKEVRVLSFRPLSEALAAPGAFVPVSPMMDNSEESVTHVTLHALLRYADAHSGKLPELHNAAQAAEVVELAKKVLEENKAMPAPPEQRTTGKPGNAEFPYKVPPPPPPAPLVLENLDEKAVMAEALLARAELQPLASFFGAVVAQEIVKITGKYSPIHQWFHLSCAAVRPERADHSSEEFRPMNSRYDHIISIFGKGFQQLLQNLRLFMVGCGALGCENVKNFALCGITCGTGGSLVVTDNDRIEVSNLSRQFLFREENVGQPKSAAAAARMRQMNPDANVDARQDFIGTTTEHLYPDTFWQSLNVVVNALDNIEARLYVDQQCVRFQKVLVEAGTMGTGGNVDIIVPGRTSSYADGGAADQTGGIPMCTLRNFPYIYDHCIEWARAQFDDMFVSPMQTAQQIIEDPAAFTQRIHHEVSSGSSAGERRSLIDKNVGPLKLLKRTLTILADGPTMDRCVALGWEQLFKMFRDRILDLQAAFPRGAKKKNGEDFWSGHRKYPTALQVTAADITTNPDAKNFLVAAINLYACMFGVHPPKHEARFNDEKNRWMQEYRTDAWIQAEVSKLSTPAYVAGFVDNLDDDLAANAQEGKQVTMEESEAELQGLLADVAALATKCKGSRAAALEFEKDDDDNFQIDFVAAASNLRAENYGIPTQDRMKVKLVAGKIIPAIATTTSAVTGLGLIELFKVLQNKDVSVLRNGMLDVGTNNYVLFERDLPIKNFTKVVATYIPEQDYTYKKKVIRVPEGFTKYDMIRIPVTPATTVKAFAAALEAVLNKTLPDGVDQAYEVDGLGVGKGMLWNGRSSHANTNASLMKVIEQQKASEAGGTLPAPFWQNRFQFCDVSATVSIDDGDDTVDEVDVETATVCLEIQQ
Put plainly: Leishmania donovani Ubiquitin Activating Enzyme (LdE1). Type of assay: functional. The settings on record: 30 µM.

The target in assay [3] is AMP-activated protein kinase, AMPK (Homo sapiens) (UniProt P54646+O43741+P54619+Q9UGJ0+Q9Y478+Q13131+Q9UGI9). Kind of assay: AMP-dependent Kinase enzyme assay. An in vitro enzyme assay that detects ADP turnover that is directly proportional to AMPK activity. This uses naive AMPK that is activated during the assay with MK-8722. The conditions noted are these: 30 µM. Format: functional.

Assay [4] deals with Sialic acid-binding Ig-like lectin 9 (Homo sapiens) (UniProt Q9Y336). Put plainly: Hs-Siglec9 ALPHAscreen SOP 20170721. The conditions noted are these: 10 µM. (Alpha assays give light when donor and acceptor beads are brought close together.)
Another assay has as its system Trypanosoma cruzi. Put plainly: Trypanosoma cruzi phosphomannomutase and mannose-1-phosphate guanylyltransferase assay. Format: functional. The conditions noted are these: 10 µM.
Assay [5] concerns the target T2, Arginase-2, mitochondrial (Homo sapiens) (UniProt P78540).
T2 sequence (whole entry): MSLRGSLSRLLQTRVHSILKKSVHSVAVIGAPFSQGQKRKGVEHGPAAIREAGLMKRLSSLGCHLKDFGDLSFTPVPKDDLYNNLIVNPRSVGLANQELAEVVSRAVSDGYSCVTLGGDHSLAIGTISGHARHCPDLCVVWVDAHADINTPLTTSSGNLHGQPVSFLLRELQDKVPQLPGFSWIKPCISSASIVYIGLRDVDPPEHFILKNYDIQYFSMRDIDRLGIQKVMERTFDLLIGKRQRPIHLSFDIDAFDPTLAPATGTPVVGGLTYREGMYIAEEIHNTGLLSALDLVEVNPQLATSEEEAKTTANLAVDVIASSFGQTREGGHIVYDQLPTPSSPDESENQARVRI
Put plainly: in vitro enzyme assay to detect the production of urea directly proportional to the activity of Arginase II. Note: in the data most compounds retested in dose-response had high values. Type of assay: functional. The conditions noted are these: 33.3 µM.

Assay [6] has as its target T3, Proteasome subunit beta (Trypanosoma cruzi) (UniProt O96673).
T3 sequence (whole entry): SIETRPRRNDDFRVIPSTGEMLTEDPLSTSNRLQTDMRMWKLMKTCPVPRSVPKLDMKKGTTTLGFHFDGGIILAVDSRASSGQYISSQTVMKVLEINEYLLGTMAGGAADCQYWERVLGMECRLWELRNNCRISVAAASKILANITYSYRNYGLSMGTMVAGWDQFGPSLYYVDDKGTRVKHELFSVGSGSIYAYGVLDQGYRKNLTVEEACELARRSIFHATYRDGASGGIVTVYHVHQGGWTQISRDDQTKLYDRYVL
Put plainly: Trypanosoma cruzi proteasome chymotrypsin-like activity (TcProtChymo) assay. Note: in the data most compounds retested in dose-response had high values. Type of assay: functional. The conditions noted are these: 9.37 µM.

Another assay is filed under the species Homo sapiens. Put plainly: To identify inhibition of the IFN signalling (Jak-Stat) pathway via expression of an eGFP reporter gene under the control of an IFN-stimulated response element (ISRE) containing MxA promoter. Type of assay: functional. The settings on record: 30 µM.
Assay [7] concerns the target T4, Tyrosyl-tRNA synthetase, putative (Trypanosoma cruzi (strain CL Brener)) (UniProt Q4DSP6).
T4 sequence (whole entry): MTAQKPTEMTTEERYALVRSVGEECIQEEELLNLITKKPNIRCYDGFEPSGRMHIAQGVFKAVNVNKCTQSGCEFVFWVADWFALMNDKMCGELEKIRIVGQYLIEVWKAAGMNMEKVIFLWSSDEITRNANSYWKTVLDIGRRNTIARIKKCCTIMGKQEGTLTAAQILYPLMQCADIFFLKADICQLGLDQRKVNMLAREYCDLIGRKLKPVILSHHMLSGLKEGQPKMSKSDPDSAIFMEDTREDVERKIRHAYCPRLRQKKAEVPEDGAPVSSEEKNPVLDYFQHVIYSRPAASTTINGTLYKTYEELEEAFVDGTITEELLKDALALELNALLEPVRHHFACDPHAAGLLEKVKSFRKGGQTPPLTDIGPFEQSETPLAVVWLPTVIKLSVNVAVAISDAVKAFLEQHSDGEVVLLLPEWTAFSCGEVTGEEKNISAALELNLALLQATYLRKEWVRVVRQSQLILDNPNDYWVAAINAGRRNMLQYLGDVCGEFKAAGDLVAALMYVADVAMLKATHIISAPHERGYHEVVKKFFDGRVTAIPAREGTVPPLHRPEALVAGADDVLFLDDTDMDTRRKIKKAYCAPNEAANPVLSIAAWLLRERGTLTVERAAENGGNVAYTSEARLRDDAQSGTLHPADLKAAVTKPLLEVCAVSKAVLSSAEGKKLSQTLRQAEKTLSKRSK
Kind of assay: Trypanosoma cruzi tyrosyl tRNA synthetase (TcYRS) _High Tyrosine SOP. Note: in the data most compounds retested in dose-response had high values. The settings on record: 30 µM. Format: functional.

Assay [8] has as its target T4, Tyrosyl-tRNA synthetase, putative (Trypanosoma cruzi (strain CL Brener)). Put plainly: Trypanosoma cruzi tyrosyl tRNA synthetase (TcYRS) SOP. Type of assay: functional. The settings on record: 30 µM.
The target in assay [9] is Chromo domain-containing protein 1 (Saccharomyces cerevisiae (strain ATCC 204508 / S288c) (Baker's yeast)) (UniProt P32657). Put plainly: ScCHD-1 Enzyme Inhibition Assay. Note: in the data most compounds retested in dose-response had high values. The settings on record: 30 µM. Format: functional.
Chain of Chromo domain-containing protein 1 (Saccharomyces cerevisiae (strain ATCC 204508 / S288c) (Baker's yeast)) (P32657 whole entry, the tested form may be a part): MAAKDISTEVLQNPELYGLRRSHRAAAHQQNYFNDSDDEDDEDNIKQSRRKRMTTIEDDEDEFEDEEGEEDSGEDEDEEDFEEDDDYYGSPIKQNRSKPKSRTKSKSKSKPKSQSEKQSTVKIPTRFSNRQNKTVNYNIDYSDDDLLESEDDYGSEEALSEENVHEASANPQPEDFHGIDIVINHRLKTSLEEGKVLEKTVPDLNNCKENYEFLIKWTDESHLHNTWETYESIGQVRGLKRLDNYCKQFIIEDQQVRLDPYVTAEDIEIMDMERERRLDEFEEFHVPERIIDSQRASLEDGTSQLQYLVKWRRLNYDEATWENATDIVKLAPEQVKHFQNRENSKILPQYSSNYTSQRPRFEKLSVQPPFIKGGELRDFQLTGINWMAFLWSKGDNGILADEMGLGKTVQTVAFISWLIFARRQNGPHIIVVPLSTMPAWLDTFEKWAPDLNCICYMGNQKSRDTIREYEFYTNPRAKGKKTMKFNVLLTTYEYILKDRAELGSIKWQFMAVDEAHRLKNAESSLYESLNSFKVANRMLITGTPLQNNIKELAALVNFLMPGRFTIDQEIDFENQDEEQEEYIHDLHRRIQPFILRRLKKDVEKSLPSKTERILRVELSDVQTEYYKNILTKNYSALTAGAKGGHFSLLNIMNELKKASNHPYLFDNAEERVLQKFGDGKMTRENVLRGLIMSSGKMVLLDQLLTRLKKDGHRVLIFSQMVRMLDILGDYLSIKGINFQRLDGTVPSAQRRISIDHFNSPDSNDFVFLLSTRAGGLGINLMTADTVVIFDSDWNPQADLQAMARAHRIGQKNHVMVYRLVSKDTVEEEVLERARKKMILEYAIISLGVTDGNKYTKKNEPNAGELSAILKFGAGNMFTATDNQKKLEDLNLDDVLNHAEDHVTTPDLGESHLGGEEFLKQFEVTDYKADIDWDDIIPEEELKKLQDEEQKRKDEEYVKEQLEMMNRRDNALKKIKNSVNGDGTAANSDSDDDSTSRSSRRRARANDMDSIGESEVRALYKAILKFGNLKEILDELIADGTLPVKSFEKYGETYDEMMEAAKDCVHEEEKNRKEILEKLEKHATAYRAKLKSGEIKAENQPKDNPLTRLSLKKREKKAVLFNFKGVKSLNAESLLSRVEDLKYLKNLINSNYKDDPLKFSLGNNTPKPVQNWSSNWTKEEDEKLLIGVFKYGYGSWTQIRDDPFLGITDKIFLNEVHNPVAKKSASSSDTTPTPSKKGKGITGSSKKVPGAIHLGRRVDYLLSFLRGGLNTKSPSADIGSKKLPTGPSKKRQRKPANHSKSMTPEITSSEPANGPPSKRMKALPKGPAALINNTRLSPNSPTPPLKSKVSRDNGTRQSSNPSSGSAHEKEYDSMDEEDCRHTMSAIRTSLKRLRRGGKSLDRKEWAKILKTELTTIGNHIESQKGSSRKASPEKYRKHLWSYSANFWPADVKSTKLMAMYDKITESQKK

Chain of Protein translocase subunit SecA (Escherichia coli (strain K12)) (P10408 whole entry): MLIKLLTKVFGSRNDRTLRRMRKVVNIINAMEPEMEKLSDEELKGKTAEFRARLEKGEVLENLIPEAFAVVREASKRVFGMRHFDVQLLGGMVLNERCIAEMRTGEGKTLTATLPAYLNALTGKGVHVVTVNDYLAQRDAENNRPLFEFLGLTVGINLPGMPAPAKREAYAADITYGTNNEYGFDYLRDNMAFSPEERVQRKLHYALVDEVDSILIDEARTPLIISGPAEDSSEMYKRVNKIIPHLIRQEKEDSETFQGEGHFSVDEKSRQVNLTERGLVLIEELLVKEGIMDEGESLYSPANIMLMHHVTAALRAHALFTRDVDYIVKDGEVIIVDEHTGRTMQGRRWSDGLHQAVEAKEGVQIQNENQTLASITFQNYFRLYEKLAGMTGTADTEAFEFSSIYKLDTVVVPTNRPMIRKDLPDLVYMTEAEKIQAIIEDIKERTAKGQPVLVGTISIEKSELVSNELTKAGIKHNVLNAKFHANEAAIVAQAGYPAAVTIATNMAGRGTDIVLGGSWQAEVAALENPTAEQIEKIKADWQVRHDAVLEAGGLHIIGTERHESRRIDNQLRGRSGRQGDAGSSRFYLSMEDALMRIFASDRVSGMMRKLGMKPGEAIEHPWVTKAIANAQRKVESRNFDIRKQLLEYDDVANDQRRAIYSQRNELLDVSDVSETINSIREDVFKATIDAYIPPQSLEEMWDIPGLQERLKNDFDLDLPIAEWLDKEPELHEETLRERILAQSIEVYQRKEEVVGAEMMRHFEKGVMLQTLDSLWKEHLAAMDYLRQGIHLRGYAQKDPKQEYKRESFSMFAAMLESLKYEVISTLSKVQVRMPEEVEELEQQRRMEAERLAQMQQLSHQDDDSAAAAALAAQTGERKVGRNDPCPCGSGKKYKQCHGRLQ
Chain of Sialic acid-binding Ig-like lectin 9 (Homo sapiens) (Q9Y336 whole entry): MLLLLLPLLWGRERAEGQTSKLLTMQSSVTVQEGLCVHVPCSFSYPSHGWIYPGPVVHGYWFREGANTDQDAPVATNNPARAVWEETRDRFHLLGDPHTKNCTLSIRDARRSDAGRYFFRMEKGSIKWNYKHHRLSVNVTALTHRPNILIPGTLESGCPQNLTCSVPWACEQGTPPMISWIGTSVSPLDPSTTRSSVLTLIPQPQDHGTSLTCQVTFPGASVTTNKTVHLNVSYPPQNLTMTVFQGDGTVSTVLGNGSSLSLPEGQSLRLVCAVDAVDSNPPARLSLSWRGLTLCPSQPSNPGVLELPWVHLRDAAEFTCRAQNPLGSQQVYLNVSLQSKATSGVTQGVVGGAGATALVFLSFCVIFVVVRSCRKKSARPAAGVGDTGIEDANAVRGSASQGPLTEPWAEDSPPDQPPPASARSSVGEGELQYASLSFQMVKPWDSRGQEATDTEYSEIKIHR

As for `c1ccc(-c2noc(CN3CCC(c4ccn[nH]4)CC3)n2)cc1`, the Percent Effect in assay [1] is 1.64%; in [2], -8.11%; in [3], -9.82%; in assay [4] it was 9.87%; with Trypanosoma cruzi it was 3.09%; in assay [5], 26.2%. Further, the Percent Effect in assay [6] is 21.9%; in the assay listed under Homo sapiens it was -10.4%; in assay [7], 4.76%; in assay [8], 14.6%; in assay [9], -1.3%.

Take `Cn1ccc(C(=O)N2CCCC(Cc3cccc4ncccc34)C2)n1` (stereo not given): the Percent Effect in assay [1] was -7.55%; in assay [2], 14.9%; in assay [3] it was -6.32%; in [4], 5%; with Trypanosoma cruzi it was 4.74%; in [5], -4.41%. Also, the Percent Effect in [6] is 7.33%; in the assay filed under Homo sapiens, 49.9%; in assay [7] it was 3.23%; in assay [8], -6.49%; in [9] it was -12%.

For the compound `CC(=O)Nc1nc(CN2CCCCC2Cn2cccn2)cs1` (stereo not given), the Percent Effect was -4.14% in assay [1]; 5.26% in assay [2]; 3.07% in assay [3]; -1.3% in assay [4]; -0.0974% in the assay with Trypanosoma cruzi; -1.18% in assay [5]. Moreover, the Percent Effect in [6] was 10.8%; in the assay listed under Homo sapiens it was 20.7%; in assay [7] it was 9.57%; in assay [8], 15.6%; in assay [9] it was -6.41%.

In the case of `CN(C)C(=O)[C@H]1C[C@@H]2CCN(C3CCOCC3)C[C@H]2O1`, the Percent Effect in assay [1] is -0.651%; in assay [2], 2.67%; in assay [3], -1.32%; in assay [4] it was -3.17%; with Trypanosoma cruzi, 4.44%; in assay [5], -50.7%. Moreover, the Percent Effect is -1.03% in [6]; -1.34% in the assay filed under Homo sapiens; -1.04% in assay [7]; -5% in assay [8]; -4.08% in assay [9].

Consider `Cn1ccnc1CN1CCN(CC(=O)NCC(F)(F)F)CC1`, for which the Percent Effect in assay [1] was -2.81%; in [2], 5.41%; in [3], -5.23%; in assay [4], 3.2%; in the assay with Trypanosoma cruzi it was -0.66%; in assay [5], -4.01%. For the same compound, the Percent Effect was 0% in assay [6]; 11.1% in the assay filed under Homo sapiens; 0.493% in assay [7]; 6.17% in assay [8]; -3% in [9].

Regarding `Cc1ncc2c(n1)CN(Cc1noc(C3CC3)n1)CC2`, the Percent Effect in assay [1] is -6.18%; in assay [2], 15.6%; in [3], -33.1%; in assay [4], 11.6%; in the assay on Trypanosoma cruzi it was 5.43%; in assay [5] it was 2.85%. Also, the Percent Effect was 8.11% in assay [6]; 2.58% in the assay filed under Homo sapiens; 6.8% in assay [7]; 19.5% in assay [8]; -13.7% in [9].

`COc1ccccc1S(=O)(=O)Nc1ccc2c(C(=O)O)c[nH]c2c1`: the Percent Effect in [1] was -5.95%; in [2] it was -10.4%; in [3] it was -64.6%; in [4], 10.9%; with Trypanosoma cruzi it was 8.05%; in assay [5], -4.98%. In addition, the Percent Effect in assay [6] is 8.28%; in the assay listed under Homo sapiens, 14.3%; in assay [7], 0%; in [8], 12.2%; in assay [9], -7.94%.

As to `COc1cc(NC(=O)c2cc(C)sc2C)c(C(=O)N(C)C)cc1OC`, the Percent Effect is 0.25% in assay [1]; 7.79% in assay [2]; -2.17% in [3]; 6.61% in assay [4]; 4.42% with Trypanosoma cruzi; -37.2% in [5]. In addition, the Percent Effect is 19.1% in assay [6]; -8.35% in the assay filed under Homo sapiens; 4.3% in assay [7]; 13.6% in assay [8]; -1.78% in [9].

Regarding `Cc1ccc(C(NC(=O)CC2CCN(C(C)C)CC2)C(=O)O)cc1` (stereo not given), the Percent Effect in assay [1] was -4.94%; in assay [2] it was 2.7%; in assay [3], -0.654%; in [4], -0.948%; in the assay on Trypanosoma cruzi, 1.74%; in [5], 0.476%. For the same compound, the Percent Effect turned out to be 1.55% in assay [6]; 0.454% in the assay filed under Homo sapiens; 2.65% in assay [7]; 9.76% in assay [8]; 0.336% in assay [9].

In the case of `CC(C(=O)NCc1ccc(N2CCNC(=O)C2)cc1)n1cncn1` (stereo not given), the Percent Effect is -6.76% in [1]; 26% in assay [2]; -36.6% in assay [3]; 17.6% in [4]; 8.24% in the assay on Trypanosoma cruzi; 1.42% in assay [5]. For the same compound, the Percent Effect in [6] was 5.57%; in the assay filed under Homo sapiens, 14.6%; in [7], 5.83%; in [8] it was 21.9%; in [9], -12.2%.
